# Hits are enriched below; roughly 1.9% of the tested compounds scored in any of these assays.
# TNF death inh: inhibitors of TNF-alpha induced necroptosis in Jurkat FADD-/- cells. Jurkat FADD-/- TNF necroptosis rescue, ATP luminescence, 24 h; 0 = TNF only, 100 = no-TNF cells. activation (protection from cell death), % at 10 µM. 220,000 tested, 0.068% active. AID 463075;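 active = activation, meaning protection from cell death, of at least 50% relative to plate controls; inactive = activation below 50%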;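 note: necroptosis triggered by 40 ng/mL TNF-alpha added together with compound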
# L929 necroptosis: blocks zVAD induced death of L929 cells; L929 zVAD necroptosis rescue, ATP luminescence, 24 h; with zVAD 60 µM; viability rescue, % at 10 µM; 220,000 tested, 0.38% active; AID 1377;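 active = activation, scaled between plate controls, above about 75%, limit read from the data; inactive = activation under that limit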;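 note: 0% = zVAD with DMSO and 100% = DMSO alone without zVAD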
# HSF1 activator: increases HSF-1 driven luciferase reporter signal; NIH3T3-HGL HSF-1 luciferase reporter, MG132, 8 h; 100% = twice DMSO control signal; activation, % at 9 µM; 300,000 tested, 1.7% active; AID 504408;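 active = mean replicate activation of at least 50% with a set share of replicates each reaching 50%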;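 note: 0% = median of the neutral control wells and 100% = twice that signal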
# Hsp70 act: transcriptional activators of Hsp70; HeLa Hsp70 promoter luciferase reporter, luminescence; scaled: vehicle 0, proteasome-inhibitor control 100%; activation, % at 10 µM; 200,000 tested, 0.04% active;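 active = activation above the mean across all tested compounds plus 3 SD, cutoff set per campaign, cut at about 5.5% in these data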;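 note: 100% = MG132 at 30 µM as the positive control and 0% = DMSO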
# Numbers without * were called inactive; / = no result given.
SMILES,TNF death inh,L929 necroptosis,HSF1 activator,Hsp70 act
CCN(CC)c1cc(C)c2cc(NC(=O)c3cccs3)ccc2n1,5,30,37,0
CC(=O)c1ccc(S(=O)(=O)N2CCN(C(=O)CSC(=S)N3CCCC3)CC2)cc1,/,/,-2,/
O=C(CSc1nncs1)Nc1ccc2c(c1)OCO2,5,1,-8,0
COc1cc(/C=N/NC2=NCCCCC2)ccc1O,1,0,-4,/
C/C(CC(=O)Nc1cccc2c1CCCC2)=N\NC(=O)c1ccccc1N,-2,1,57*,0
O=C(/C=C/c1cn(-c2ccccc2)nc1-c1cccnc1)c1ccco1,-10,14,119*,1
O=c1[nH]cnc(O)c1C(c1cccc([N+](=O)[O-])c1)c1c(O)nc[nH]c1=O,0,0,2,/
NS(=O)(=O)c1ccc(CCNC(=O)c2ccc(Cl)s2)cc1,/,/,3,/
COc1ccc(-n2c(=O)c3c4c(sc3n(CC(N)=O)c2=O)CCCCC4)cc1,1,0,52*,/
CCc1nc2ccc(C(=O)N3CCN(c4ccc([N+](=O)[O-])cc4)CC3)cc2nc1CC,/,/,60*,/
CN(C)c1ccc(CC(=O)c2nc3ccccc3s2)cc1,-2,1,56*,0
CC(C)n1c(SCC(=O)NC2CCCCC2)nnc1-c1ccco1,/,/,67*,/
O=C(CCl)Nc1cc(-c2ccccc2)nn1-c1ccccc1,-21,33,48,0
Cc1cc(C)nc(SC(C(=O)O)c2ccccc2)n1 (centres undefined),1,0,-11,0
CCOc1ccc(-n2cc(C(=O)N3CCC(C)CC3)c3cc(OC)c(OC)cc3c2=O)cc1,-1,0,66*,0
N#C/C(=N\Nc1ccccc1[N+](=O)[O-])C(=N)N1CCCCC1,1,1,64*,0
[O-]/[N+](=C\c1ccco1)c1ccc(Cl)cc1,/,/,99*,/
FC(F)(F)c1nnc2ccc(N3CCCCC3)nn12,/,/,17,/
Cn1c(-c2ccc([N+](=O)[O-])cc2)nc2ccccc21,0,0,18,0
CC(C)C(NC(=O)c1ccco1)C(=O)NC1CCCCCC1 (centres undefined),/,/,13,/
Cc1ccc(C)c(Oc2cc(NC(=O)CCCn3nc(C)c([N+](=O)[O-])c3C)cc([N+](=O)[O-])c2)c1,0,/,72*,0
Cc1[nH][nH]c(=O)c1C=NCc1cccnc1,-1,1,26,0
O=C(COC(=O)C1CC1)Nc1ccc(Oc2ccccc2)cc1,0,0,6,0
CCc1nnc(NC(=O)CC23CC4CC(CC(Br)(C4)C2)C3)s1,/,/,58*,/
CC(/C=C1\SC(=S)N(CCCC(=O)Nc2ccc(C(=O)O)cc2)C1=O)=C\c1ccccc1,1,/,61*,0
SMILES,TNF death inh,L929 necroptosis,HSF1 activator,Hsp70 act
O=C(Nc1ccc2c(c1)CCC2)c1ncoc1-c1ccccc1F,/,/,8,/
CC(C)c1ccc(C(=O)NCc2ccc(Cl)cc2)cc1,3,1,57*,1
Cc1nc(SCC2(C)CC2(Cl)Cl)n[nH]1 (centres undefined),0,2,-2,0
CN1CCN(S(=O)(=O)c2cccc(C(=O)N(C)CC(=O)Nc3ccc(F)c(F)c3F)c2)CC1,/,/,4,/
CCOCCn1c(COc2ccc(C)cc2)nc2ccccc21,2,/,76*,0
Cc1ccc(C)c(C(=O)CSc2nnnn2C(C)C)c1,-1,0,13,0
O=c1oc2cc(Cl)ccc2n1CSc1nc2ccccc2s1,10,1,104*,0
Cc1occc1C(=O)Nc1ccccc1NC(=O)c1ccoc1C,0,0,-12,0
Cc1ccc(S(=O)(=O)N2CCN(c3ccccc3)CC2)cc1C(N)=O,0,1,3,0
Cn1/c(=N/NC(=O)c2ccccc2F)sc2ccccc21,1,0,27,0
CCOC(=O)C1=C(C)NC(C)=C(C(=O)OCC)C1/C=C/c1ccccc1OC,3,0,67*,0
Cc1nc(SC(C)C(=O)NCC2CCCO2)c2cc(-c3ccccc3)sc2n1 (centres undefined),/,/,71*,/
CC12COC3(C(=O)Nc4ccccc4)CC1CCC32C (centres undefined),0,4,1,0
CCCNC(=O)Nc1ccc(C)cc1C,5,0,51*,/
CC(=O)NC(=S)Nc1cccc2ccc(C)nc12,-1,1,-2,/
Cc1ccc(O)c(NC(=O)c2cc(C)no2)c1,/,/,100*,/
CC1CC(C)CN(C(=O)c2ccc(-c3ccc([N+](=O)[O-])cc3)o2)C1 (centres undefined),/,/,3,/
O=[N+]([O-])c1c(Nc2ccccn2)cc(Cl)c2nonc12,-26,-3,163*,/
Cc1cccc(Nc2nc(-c3ccc(O)c(O)c3)cs2)n1,/,/,-1,/
Cc1cccc(-c2noc(-c3cc4ccccc4oc3=O)n2)c1,0,1,14,0
COc1cccc(CNC(=O)CCC2CCCN(C(=O)C3CCOCC3)C2)c1 (centres undefined),1,0,-7,0
O=[N+]([O-])c1cc([N+](=O)[O-])c(Oc2c(F)cccc2F)cc1NN1CCCCC1,/,/,62*,/
COC(=O)c1cccc(Cn2c(Cl)c(/C=N/Nc3ccccc3C)sc2=O)c1,2,1,151*,0
c1ccc2c(c1)Nc1nccnc1S2,22,85*,/,0
COC(=O)c1ccc2nc(Nc3nc4ccc(F)cc4s3)sc2c1,3,2,-91,-1
SMILES,TNF death inh,L929 necroptosis,HSF1 activator,Hsp70 act
COc1cc2c(cc1NC(=O)CSc1nc3ccc(C)cc3[nH]1)oc1ccccc12,4,24,74*,0
CCOCCCNC(=O)c1oc2ccc3c(c2c1C)C(O)CC(C)(C)O3 (centres undefined),/,/,-8,/
Cc1cccc(C)c1OCc1cc(C(=O)N2CCN(c3ccccn3)CC2)no1,/,/,-9,/
Cc1c(C(=O)Nc2c(C)n(C)n(-c3ccccc3)c2=O)oc2ccc(Cl)cc12,/,/,5,/
O=c1c2ccccc2oc2ccc(-c3ccc4[nH]ccc4c3)cc12,/,/,15,/
O=C1CCCc2c1[nH]c1ccccc21,0,0,2,0
Oc1c(N=Nc2ccccn2)ccc2ccccc12,-20,39,265*,0
Cc1ccc(/C=C(\C#N)C(=O)NC(C)C)o1,0,1,-16,0
COc1ccc(C(=O)c2ccc(N3CCOCC3)c([N+](=O)[O-])c2)cc1,-4,-1,5,0
Cc1cccc(-n2ncc3c(N)ncnc32)c1,-1,6,24,0
Cn1cccc1/C=C1\CCC/C(=C\c2cccn2C)C1=O,-3,1,74*,0

# High-throughput results deposited in PubChem BioAssay by several laboratories.
